Screening results from PubChem.
Rows were chosen to be rich in hits. Some 18% of all compounds tested hit in one or more screens of this group.
HepG2 viability: kills HepG2 cells in TGF-b inhibitor counter-screen; actives 0.76% (n = 410,000); Potency, µM (highest dose often 46.1 µM), for the others: top-dose activity change, negative = cytotoxicity, actives largely listed as cytotoxic; HepG2 CAGA-GFP viability, ATP luminescence, 18 h; AID 588856; further: potency means the concentration at half of the fitted maximal effect
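CellTiter-Glo luminescence gave cytotoxicity after 18 hours at 37 degrees C. The cells were HepG2 CAGA-GFP in 1% FBS DMEM, stimulated with 500 pg/mL TGF-beta after compound addition. %Activity was normalised to no-cell wells (complete cell-killing) and DMSO (no toxicity), and curves were fitted and classified.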
TDP1 inh: TDP1 (human) enzyme inhibition | Q9NUW8 | recombinant TDP1, AlphaScreen DNA substrate cleavage | Potency, µM (titrated, usually from 130 µM), without a hit: at the top dose activity change, negative = inhibition, most hits filed as inhibitors | actives 0.28% (n = 350,000); further: potency means the concentration at half of the fitted maximal effect; on the % scale 0 is the no-effect control and ±100 the full control effect; nearly all actives have a fitted effect of over 40% in size
Target sequence (Q9NUW8 whole entry, looked up): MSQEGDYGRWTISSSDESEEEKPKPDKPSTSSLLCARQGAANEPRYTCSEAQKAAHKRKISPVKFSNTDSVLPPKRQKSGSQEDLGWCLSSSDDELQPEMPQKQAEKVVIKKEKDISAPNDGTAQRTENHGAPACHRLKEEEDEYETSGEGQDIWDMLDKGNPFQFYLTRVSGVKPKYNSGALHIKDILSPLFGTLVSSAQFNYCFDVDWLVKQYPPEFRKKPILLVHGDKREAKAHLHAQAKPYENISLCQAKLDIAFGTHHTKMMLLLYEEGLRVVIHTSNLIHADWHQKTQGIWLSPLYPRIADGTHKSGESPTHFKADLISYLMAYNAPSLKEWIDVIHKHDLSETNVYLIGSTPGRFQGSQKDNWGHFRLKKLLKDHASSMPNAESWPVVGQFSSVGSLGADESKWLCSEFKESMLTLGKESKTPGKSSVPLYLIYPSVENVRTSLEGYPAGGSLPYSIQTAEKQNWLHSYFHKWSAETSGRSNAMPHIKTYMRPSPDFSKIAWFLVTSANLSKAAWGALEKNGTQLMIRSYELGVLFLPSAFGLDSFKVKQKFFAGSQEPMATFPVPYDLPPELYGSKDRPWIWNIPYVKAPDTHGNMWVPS
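Recombinant E. coli-expressed Tdp1 (1 nM) preincubated with compound 15 min at RT, then 5'-biotin/3'-phosphotyrosine-FITC DNA substrate (15 nM) added for 5 min. AlphaScreen beads (10 ug/ml) added, 10 min RT; tyrosine-FITC cleavage read as signal loss.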
DT40 TDP1 CPT: growth inhibition of DT40 Tdp1-/-;hTDP1 cells with camptothecin (screen for TDP1 inhibitors); AID 686979; chicken DT40 Tdp1-/-;hTDP1 cells + 20 nM CPT, ATP luminescence, 48 h; actives 12% (n = 420,000); Potency, µM (highest dose often 46.2 µM), without a hit: at the highest dose activity change, negative = growth inhibition, actives largely listed as inhibitors; further: potency means the concentration at half of the fitted maximal effect; on the % scale 0 is the no-effect control and ±100 the full control effect; nearly all actives have a fitted effect of over 55% in size
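Cell growth measured by CellTiter-Glo luminescence after a minimum 48 h, 37 C compound exposure with 20 nM CPT in Tdp1-knockout DT40 cells stably expressing hTDP1, seeded 400/well; qHTS titration format.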
IL1B secr inh: blocks inflammasome-driven IL-1 beta release. actives 4.7% (n = 360,000). activity change, % at 57.5 µM. THP-1 LPS/ATP IL-1B secretion, AlphaLISA, 16 h; hits give low values. AID 743279; in the data active means activity change below about -50%; inconclusive means mostly about -30% to -49%; further: on the % scale 0 is the no-effect control and ±100 the full control effect
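THP-1 cells pretreated 1 hr with compounds (up to 57.5 uM final), then stimulated with LPS (250 ng/mL final) plus ATP (1.25 mM final); secreted IL-1B measured by AlphaLISA after 16 hr, decreased signal indicating inhibition.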
TGFb inhibitor: TGF-b pathway inhibition; HepG2 CAGA-GFP TGF-b/SMAD3 reporter, GFP fluorescence, 18 h; TGF-beta stimulated, 500 pg/mL final; Potency, µM (titrated, usually from 46.1 µM), inactives show top-dose activity, negative = inhibition, actives largely listed as inhibitors; AID 588855; actives 1.2% (n = 410,000); further: potency means the concentration at half of the fitted maximal effect; on the % scale 0 is the no-effect control and ±100 the full control effect; nearly all actives have a fitted effect of over 65% in size
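Read-out: total well GFP (ex488/em500-530) summed from mean per-cell fluorescence. Cells: HEPG2 CAGA-GFP, 1% FBS DMEM, 18 h at 37 degrees C with 500 pg/mL final TGF-beta. Unstimulated wells served as the full-inhibition control; stimulated DMSO wells = 0%.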
DT40 TDP1 no CPT: qHTS for Inhibitors of human tyrosyl-DNA phosphodiesterase 1 (TDP1): qHTS in cells in absence of CPT. DT40 Tdp1-/- hTDP1 cells, no CPT, ATP luminescence, 48 h. Potency, µM (titrated, usually from 46.2 µM), for inactives: top-dose activity change, negative = growth inhibition, actives largely listed as inhibitors. actives 15% (n = 420,000). AID 686978, 2013; further: potency means the concentration at half of the fitted maximal effect; on the % scale 0 is the no-effect control and ±100 the full control effect; nearly all actives have a fitted effect of over 55% in size
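Readout: luminescence from CellTiter-Glo after 30 min in the dark at RT. Cells: DT40 Tdp1-/- with stable hTDP1, 400/well. Exposure: compounds alone, ≥48 hr, 37 °C.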
* marks the source's active call; other numbers are inactive results; ? = inconclusive; · = not tested or not shown; [ ] = dose if it differs, or a comment. Unless noted, the call rests on the fitted dose curve; in most records, active means well fitted curve in the direction sought with a large enough effect; inconclusive means small, poorly fitted or top-dose-only effect, or another doubt; inactive means no such curve, though single readings can be large; an effect the other way counts as inactive or inconclusive.

SMILES | HepG2 viability | TDP1 inh | DT40 TDP1 CPT | IL1B secr inh | TGFb inhibitor | DT40 TDP1 no CPT
Cc1ccc(OCC(O)Cn2c(=N)n(CCN3CCCCC3)c3ccccc32)cc1 (centres undefined) | 13µM* | 4% | 5.2µM* | -50* | ? | 23µM*
COc1cc(C(=O)OCC#N)ccc1OCc1c(C)noc1C | -9% | 3% | ? | 81 | ? | 23µM*
NC(=O)c1ccccc1NC(=O)Nc1cccc2ccccc12 | -1% | -5% | 1.6µM* | -11 | -2% | 4.6µM*
Cc1ccc(NC(=O)CSc2nc(-c3ccco3)nc3cc(=O)[nH]n23)c(Cl)c1 | 4% | 50µM* | -8% | 0 | -1% | 11%
O=C(NCCCN1CCN(c2ccc(F)cc2)CC1)c1cc2c(Cl)nc3ccccc3c2s1 | -5% | 3% | 7.3µM* | · | -16% | 4.6µM*
CCCn1c(NC(=O)CCS(=O)(=O)c2ccc(C)cc2)nc2ccccc21 | -15% | · | ? | -10 | 0% | ?
COc1ccc(C2c3ccc4ccccc4c3Oc3ncn(CCCO)c(=N)c32)cc1 (centres undefined) | -117% | · | ? | -69* | ? | ?
C[C@@H]1ON(C)[C@H]2C[C@H]3c4[nH]c5ccccc5c4CCN3C(=O)[C@@H]12 | 1% | · | 0% | 31 | 21% | -16%
O=C(CN(Cc1ccccc1Cl)C(=O)c1csnn1)NCCc1ccccc1 | 8% | 3% | 23% | 0 | 5% | -13%
CC(C)CC(COCc1cccc(Cl)c1)N1CCN(C(=O)c2cccc(C(F)(F)F)c2)CCC1=O (centres undefined) | -2% | -5% | ? | -16 | ? | ?
Oc1ccc(/C=N/NC(=S)Nc2cccnc2)cc1 | -32% | · | -35% | -25 | -3% | ?
N#CCCn1cc(/C=N/O)c(-c2ccc(-c3ccccc3)cc2)n1 | -32% | 5% | 23µM* | -19 | -33% | ?
O=C(NCc1ccccc1)C(c1ccc(-c2ccccc2)cc1)n1c(=O)c(-c2ccco2)nc2ccccc21 (centres undefined) | · | · | ? | -3 | · | ?
O=C(NC1CCCCC1)c1cnn2c(C(F)(F)F)cc(-c3ccco3)nc12 | -26% | -5% | 23µM* | -9 | 0% | ?
CCCC(=O)N(CC(=O)Nc1sc(C)c(C)c1C(N)=O)Cc1ccccc1 | -5% | 6% | 12µM* | 0 | -11% | 6.5µM*
O=C(NCCCN1CCN(c2ccccc2)CC1)c1cc2c(s1)-c1ccccc1OC2 | 14µM* | 14% | ? | · | ? | 23µM*
COc1ccccc1NS(=O)(=O)c1ccc(O)cc1 | 36% | 1% | ? | 28 | 0% | ?
CCC(CO)Oc1cc(NCc2ccccc2OC)c2ncn(C(C)C)c2c1 (centres undefined) | -19% | 8% | ? | 28 | 15% | ?
O=C(Cn1nnc(-c2ccccc2)n1)c1ccccc1 | 4% | -2% | -24% | 8 | ? | -26%
CCCc1cc(NCCOCCO)n2c(nc3ccccc32)c1C#N | -19% | · | ? | 5 | -3% | 12µM*
Cc1ccc2cc(CCNC(=O)c3cccs3)c(=O)[nH]c2c1 | -22% | -1% | -29% | -24 | 3% | ?
O=C(NCC1CCCCC1)c1cccc(S(=O)(=O)N2CCCC2)c1 | -42% | 1% | -6% | -5 | ? | ?
O=C(c1ccc(N2CCN(C(=O)c3ccccc3)CC2)cc1)c1cccc(F)c1 | -13% | 4% | ? | -77* | ? | 16µM*
NC1=NC(c2ccc(F)cc2)n2c(nc3ccccc32)N1 (centres undefined) | 5% | 1% | -21% | -5 | -4% | -9%
Cc1ccc(SCC(CC(C)C)N2CCN(C)CCC2=O)cc1 (centres undefined) | -21% | 7% | · | · | -7% | ·
SMILES | HepG2 viability | TDP1 inh | DT40 TDP1 CPT | IL1B secr inh | TGFb inhibitor | DT40 TDP1 no CPT
CCOC(=O)c1c(C)oc2c1c(C(c1ccccc1)N1CCOCC1)c(O)c1ccccc12 (centres undefined) | 9% | -1% | ? | -71* | 19% | 18µM*
COc1ccc(S(=O)(=O)N2CCN(Cc3nc4ccc(C)cc4o3)CC2)cc1Cl | -25% | 6% | 18µM* | · | ? | ?
CCOc1ccc(OC(=O)c2cn(-c3cccc(OC)c3)c(=O)c3ccccc23)cc1 | -2% | 1% | ? | · | 31% | ?
C[C@@H](C(=O)NCCc1c[nH]c2ccccc12)[C@H]1C[C@]1(C)[C@H](NC(=O)OCc1ccccc1)c1ccccc1 | -13% | 8% | 6.5µM* | -23 | ? | 16µM*
O=C(NCCCN1CCOCC1)c1ccc(Cl)c([N+](=O)[O-])c1 | 11% | · | 7% | -2 | -4% | -3%
C/C(=N\NC(=O)c1cc2ccccc2cc1O)c1cc2ccccc2o1 | -65% | 8% | ? | 101 | ? | 15µM*
CC1CCCCN1CCNC(=O)C1CCCN(S(=O)(=O)c2cccc3nsnc23)C1 (centres undefined) | -7% | 0% | 6% | 3 | 6% | 0%
CCN(CC)CCn1c2c(c(SCC(=O)Nc3ccccc3Cl)nc1=O)CCCC2 | -4% | ? | -20% | -9 | 8% | -13%
COc1ccc(CCNC(=O)Cn2c(-c3cccs3)cc3cc(F)ccc32)cc1OC | -15% | 1% | 7.3µM* | · | -13% | 9.2µM*
O=C(CNC(=O)c1ccc2ccccc2c1)OC(C(=O)Nc1cc(C(F)(F)F)ccc1Cl)c1ccccc1 (centres undefined) | · | -13% | · | · | · | ·
CC1(C)S[C@@H]2[C@H](NC(=O)[C@@H](N)c3ccccc3)C(=O)N2[C@H]1C(=O)O[C@H]1OC(=O)c2ccccc21 | · | 13%[21 µM] | · | · | · | ·
C=CCN1C(=O)C(=Cc2ccc3c(c2)CCC3)SC1=S | -42% | · | -22% | 9 | -22% | ?
O=C(Nc1cccc(C(=O)Nc2ccc(Br)cc2)c1)c1ccccc1 | -44% | · | ? | -5 | ? | 12µM*
Cc1ccc(S(=O)(=O)N(C)C)cc1NC(=O)COC(=O)Cc1cccs1 | 6% | · | -2% | 5 | -4% | 4%
